The source made the active and inactive calls. How the source made its calls: active means hit-call score of the fitted dose curve at least 0.9, where 1 is the maximum; inactive means score below 0.9.
experiment: APR_HepG2_MicrotubuleCSK_1hr: Apredica 1-hour HepG2 Assay for Microtubule CSK Stabilty (AID 2282669); conditions: HepG2 microtubule cytoskeleton imaging, actives raise or lower the signal
How it was run: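 HepG2 cells exposed 1 h to 0.39–200 uM compound (0.5% DMSO, duplicates), then formaldehyde-fixed, permeabilized and immunostained for alpha-tubulin with Hoechst nuclei. Imaged by ArrayScan high-content analysis; bidirectional fit versus DMSO.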

SMILES	outcome
CCSC(=O)N1CCCCCC1	inactive
COP(=O)(OC)O/C(C)=C/C(=O)N(C)C	inactive
C=CCOC(=O)C(C)(C)OC(=O)c1cc(-n2c(=O)cc(C(F)(F)F)n(C)c2=O)ccc1Cl	inactive
CN=C=S	inactive
Nc1c(Cl)c(F)nc(OCC(=O)O)c1Cl	inactive
Cc1cc(C)nc(Nc2ccccc2)n1	inactive
Clc1nc(Cl)nc(Nc2ccccc2Cl)n1	inactive
O=P(O)(O)CCCl	inactive
CNC(=O)N(C)c1nnc(C(C)(C)C)s1	inactive
COCC(C)N(C(=O)CCl)c1c(C)csc1C (configuration not stated)	inactive
CCOC(=O)C(C)OC(=O)c1cc(Oc2ccc(C(F)(F)F)cc2Cl)ccc1[N+](=O)[O-] (configuration not stated)	inactive
COC(=O)c1c(C(F)F)nc(C(F)(F)F)c(C2=NCCS2)c1CC(C)C	inactive
CC(C)Oc1cccc(NC(=O)c2ccccc2C(F)(F)F)c1	inactive
CN/C(=N\[N+](=O)[O-])NCc1cnc(Cl)s1	inactive
Cn1c(-c2ccccc2)cc(-c2ccccc2)[n+]1C	inactive
CC(C)C1(C)N=C(c2ncccc2C(=O)O)NC1=O (configuration not stated)	inactive
N#CN=C1SCCN1Cc1ccc(Cl)nc1	inactive
CCCCOCN(C(=O)CCl)c1c(CC)cccc1CC	inactive

SMILES	outcome
CC(C)Nc1nc(Cl)nc(NC(C)C)n1	inactive
COC(=O)NC(=S)Nc1ccccc1NC(=S)NC(=O)OC	inactive
CCNP(=S)(OC)O/C(C)=C/C(=O)OC(C)C (configuration not stated)	inactive
CS(=O)(=O)c1ccc(C(=O)C2C(=O)CCCC2=O)c([N+](=O)[O-])c1	inactive
COC(=O)NS(=O)(=O)c1ccc(N)cc1	inactive
CNC(=O)Oc1cccc2ccccc12	inactive
CCCCC(C#N)(Cn1cncn1)c1ccc(Cl)cc1 (configuration not stated)	inactive
COC(=O)N(C(=O)N1CO[C@@]2(C(=O)OC)Cc3cc(Cl)ccc3C2=N1)c1ccc(OC(F)(F)F)cc1	inactive
CCNC(=O)NC(=O)C(C#N)=NOC	inactive
Nc1c(Cl)c(Cl)nc(C(=O)O)c1Cl	inactive
CCCCC(O)(Cn1cncn1)c1ccc(Cl)cc1Cl (configuration not stated)	inactive
Cc1c(COC(=O)[C@@H]2[C@H](/C=C(\Cl)C(F)(F)F)C2(C)C)cccc1-c1ccccc1	inactive
CO/N=C(/C1=NOCCO1)c1ccccc1Oc1ncnc(Oc2ccccc2Cl)c1F	inactive
O=C1C2CC=CCC2C(=O)N1SC(Cl)(Cl)Cl (configuration not stated)	inactive
CC(C)=CC1C(C(=O)OCc2coc(Cc3ccccc3)c2)C1(C)C (configuration not stated)	inactive
CCOc1cc(C(C)(C)C)ccc1C1COC(c2c(F)cccc2F)=N1 (configuration not stated)	inactive
CC(C)N1C(=O)c2ccccc2NS1(=O)=O	inactive
O=C(Nc1ccccc1-c1ccc(Cl)cc1)c1cccnc1Cl	inactive

experiment: APR_HepG2_NuclearSize_1hr: Apredica 1-hour HepG2 Assay for Nuclear Size (AID 2282670); conditions: high-content imaging, actives raise or lower the signal
How it was run: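 HepG2 cells dosed 1 hr with 0.39–200 uM compound (0.5% DMSO), formaldehyde-fixed, Hoechst 33342-stained and imaged at 20x; nuclear diameter from nuclear stain, fitted bidirectionally against DMSO.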

SMILES	outcome
COP(=O)(OC)O/C(C)=C/C(=O)N(C)C	inactive
C=CCOC(=O)C(C)(C)OC(=O)c1cc(-n2c(=O)cc(C(F)(F)F)n(C)c2=O)ccc1Cl	inactive
CN=C=S	inactive
Nc1c(Cl)c(F)nc(OCC(=O)O)c1Cl	inactive
Clc1nc(Cl)nc(Nc2ccccc2Cl)n1	inactive
CCOC(=O)C(C)OC(=O)c1cc(Oc2ccc(C(F)(F)F)cc2Cl)ccc1[N+](=O)[O-] (configuration not stated)	inactive
CC(C)Oc1cccc(NC(=O)c2ccccc2C(F)(F)F)c1	inactive
Cn1c(-c2ccccc2)cc(-c2ccccc2)[n+]1C	inactive
CC(C)C1(C)N=C(c2ncccc2C(=O)O)NC1=O (configuration not stated)	inactive
COC(=O)NC(=S)Nc1ccccc1NC(=S)NC(=O)OC	inactive
CCNP(=S)(OC)O/C(C)=C/C(=O)OC(C)C (configuration not stated)	inactive
CNC(=O)Oc1cccc2ccccc12	inactive
CCNC(=O)NC(=O)C(C#N)=NOC	inactive
CCCCC(O)(Cn1cncn1)c1ccc(Cl)cc1Cl (configuration not stated)	inactive
Cc1c(COC(=O)[C@@H]2[C@H](/C=C(\Cl)C(F)(F)F)C2(C)C)cccc1-c1ccccc1	inactive
CC(C)N1C(=O)c2ccccc2NS1(=O)=O	inactive
O=C(Nc1ccccc1-c1ccc(Cl)cc1)c1cccnc1Cl	inactive

experiment: APR_HepG2_p53Act_1hr: Apredica 1-hour HepG2 Assay for p53 Activation (AID 2282671); conditions: high-content imaging, actives raise or lower the signal
How it was run: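 HepG2 cells treated 1 h with compound at 0.39–200 uM (10 concentrations, duplicate) in 0.5% DMSO. Formaldehyde-fixed, permeabilised cells immunostained for p53 with Hoechst 33342; high-content imaging, bidirectional fit versus DMSO.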

SMILES	outcome
CCSC(=O)N1CCCCCC1	inactive
CN=C=S	inactive
Nc1c(Cl)c(F)nc(OCC(=O)O)c1Cl	inactive
Clc1nc(Cl)nc(Nc2ccccc2Cl)n1	inactive
COCC(C)N(C(=O)CCl)c1c(C)csc1C (configuration not stated)	inactive
CCCCOCN(C(=O)CCl)c1c(CC)cccc1CC	inactive
CCNP(=S)(OC)O/C(C)=C/C(=O)OC(C)C (configuration not stated)	inactive
COC(=O)NS(=O)(=O)c1ccc(N)cc1	inactive
Nc1c(Cl)c(Cl)nc(C(=O)O)c1Cl	inactive
CCCCC(O)(Cn1cncn1)c1ccc(Cl)cc1Cl (configuration not stated)	inactive
Cc1c(COC(=O)[C@@H]2[C@H](/C=C(\Cl)C(F)(F)F)C2(C)C)cccc1-c1ccccc1	inactive
CO/N=C(/C1=NOCCO1)c1ccccc1Oc1ncnc(Oc2ccccc2Cl)c1F	inactive
CC(C)N1C(=O)c2ccccc2NS1(=O)=O	inactive
O=C(Nc1ccccc1-c1ccc(Cl)cc1)c1cccnc1Cl	inactive

Source: PubChem BioAssay (EPA / NIEHS)
